High-throughput results: PubChem BioAssay, The Scripps Research Institute Molecular Screening Center
Many of the other results were omitted from the sample, so hits are more common in it than they were.
TbREL1 primary: TbREL1 inhibition, primary screen; P86926; TbREL1 RNA ligation, FRET fluorescence; inhibition, % at 9.66 µM; hit rate 0.49% among 89,000;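 active = inhibition above the mean inhibition across all screened compounds plus 3 SD, cut at about 11% in these data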;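 also: 0% = plate median of test wells and 100% = NSC42067 control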
Target sequence (P86926 whole entry, looked up): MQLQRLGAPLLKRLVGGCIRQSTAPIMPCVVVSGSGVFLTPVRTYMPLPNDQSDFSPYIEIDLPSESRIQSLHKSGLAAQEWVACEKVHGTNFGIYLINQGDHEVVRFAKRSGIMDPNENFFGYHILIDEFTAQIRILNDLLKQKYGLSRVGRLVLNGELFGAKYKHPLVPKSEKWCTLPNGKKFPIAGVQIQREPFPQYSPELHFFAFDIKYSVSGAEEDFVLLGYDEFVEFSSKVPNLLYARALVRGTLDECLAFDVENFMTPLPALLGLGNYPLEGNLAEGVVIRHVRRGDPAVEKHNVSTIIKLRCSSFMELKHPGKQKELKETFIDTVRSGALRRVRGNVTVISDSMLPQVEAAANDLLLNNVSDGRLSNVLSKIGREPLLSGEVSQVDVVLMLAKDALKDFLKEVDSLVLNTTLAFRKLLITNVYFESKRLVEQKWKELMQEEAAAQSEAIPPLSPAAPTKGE
TbREL1 conf: TbREL1 inhibition, confirmation | shares compounds with TbREL1 primary | AID 1117282 | inhibition, % at 9.66 µM | hit rate 37% among 390 | TbREL1 RNA ligation, FRET fluorescence;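 active = mean inhibition across replicates above a set limit taken from the earlier primary screen, cut at about 11% in these data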;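 also: 0% = REL1 with substrate and DMSO and 100% = REL1 plus control inhibitor NSC42067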
* hit, by the source's call.

For O=C(C[n+]1ccc2ccccc2c1)c1ccccc1 the results were TbREL1 primary 1.
CN(Cc1ccon1)Cc1cn(C)nc1-c1cccc(Cl)c1 was read as TbREL1 primary -3.
For Cc1ccccc1NC(=S)N(CCN(C)C)C(C)c1cccnc1 (configuration not stated) the results were TbREL1 primary -6.
O=C(N/N=C/c1cccnc1)c1cccc(NC(=O)c2cccc(Br)c2)c1 was read as TbREL1 primary 12* and TbREL1 conf 1.
Screening O=C(c1cc2cc([N+](=O)[O-])ccc2s1)N1CCCCC1 returned TbREL1 primary 12* and TbREL1 conf 1.
Cc1c(C(=O)Nc2ccc(Cl)cc2)c2ccccn2c1C(=O)c1ccc([N+](=O)[O-])cc1 was read as TbREL1 primary 3.
`CC(=O)c1ccc(-c2cc(C(C)=O)c3n(c2=O)CCC3)cc1` gave TbREL1 primary -2.
For COc1cc2c(cc1OC)C(c1ccc(Cl)cc1)=NCC2 the results were TbREL1 primary 2.
CN1CCN(NC(=O)CN2C(=O)S/C(=C\c3c(Cl)cccc3Cl)C2=O)CC1 was read as TbREL1 primary 2.
`CC1CCN(C(=O)C(NS(=O)(=O)c2cccc3nsnc23)c2ccccc2)CC1` (configuration not stated) gave TbREL1 primary -2.
For CN(CCC#N)C(=O)COC(=O)c1ccc2[nH]c3c(c2c1)CCCC3 the results were TbREL1 primary 1.
Screening CC(O)[C@H]1CC[C@H]2[C@@H]3CC[C@H]4C[C@@H](O)CC[C@]4(C)[C@H]3/C(=N/O)C[C@]12C (some centres not stated) returned TbREL1 primary 1.
Nc1[nH]c(C(=O)c2ccccc2)c(-c2cccnc2)c1C(=O)NCCc1c[nH]c2ccccc12 was read as TbREL1 primary -5.
`CCCOc1ccc(F)cc1-c1cc(C(=O)Nc2ccc(C)c(NS(C)(=O)=O)c2)[nH]n1` gave TbREL1 primary -1.
`CC(C)(C)C(=O)Nc1nnc(SCc2cccc(F)c2)s1` gave TbREL1 primary 5.
`COC(=O)C1=C(C)N(Cc2ccccc2)C(=NCc2ccc(OC)cc2)N[C@H]1c1ccccc1` gave TbREL1 primary 10.
For CCc1nc2ccc(C(=O)NCc3cccs3)cn2c1N(CC)Cc1cccc(Br)c1 the results were TbREL1 primary -4.
For O=C(CSc1nnc(Cc2cc(=O)[nH]c(=O)[nH]2)n1-c1ccc(F)cc1)N1CCCCC1 the results were TbREL1 primary 0.
Screening COc1ccc(/C=N/NC(=O)c2cccc(NC(=O)c3ccccc3Cl)c2)cc1 returned TbREL1 primary 2.
`CCOC(=O)Cn1c2ccc(C)cc2c2nc(C)sc21` gave TbREL1 primary 55* and TbREL1 conf 5.
CN(C)CCCN(C(=O)CCS(=O)(=O)c1ccccc1)c1nc2cc3c(cc2s1)OCO3 was read as TbREL1 primary 10.
`Cc1ccc(S(=O)(=O)NCC2Cc3ccccc3N2S(=O)(=O)c2ccc(C)cc2)cc1` (configuration not stated) gave TbREL1 primary -3.
COC(=O)C1=C(C)N(Cc2ccc(F)cc2)C(=S)NC1c1cccc(F)c1 (configuration not stated) was read as TbREL1 primary -6.
Screening C#CCOCCOCCOCCNc1nc(N2CCN(C(=O)[C@H](Cc3ccc(O)cc3)n3cc([C@@H](N)CC(C)C)nn3)CC2)nc(N2CCN(C(=O)[C@H](Cc3cc4ccccc4[nH]3)n3cc([C@@H](N)CC(C)C)nn3)CC2)n1 returned TbREL1 primary 3.
COC(=O)C1=C[C@@H](C(=O)OC)[C@@H]2C3=C(C(=O)[C@]2(CC(C)C)NC(=O)c2ccccc2)[C@H](C)n2c(=O)n(-c4ccccc4)c(=O)n2[C@@H]3C1 was read as TbREL1 primary 1.
`COCc1nnc(NC(=O)CS(=O)(=O)c2ccc(C)cc2)s1` gave TbREL1 primary 5.
Screening COc1cccc(NC(=O)CSc2nnc(-c3ccco3)c(-c3ccco3)n2)c1 returned TbREL1 primary 11* and TbREL1 conf 5.
Screening Cc1ccc(C(OCC(O)CN2CCCCC2)c2ccccc2)cc1 (configuration not stated) returned TbREL1 primary 13* and TbREL1 conf 6.
`O=C(O)CCc1ccc(-c2ccccc2)n1CC(=O)O` gave TbREL1 primary -3.
For COc1ccccc1NC(=O)c1cccs1 the results were TbREL1 primary 2.
O=c1c(O[C@H]2O[C@@H](CO)[C@H](O)[C@@H](O)[C@@H]2O)c(-c2ccc(O)cc2)oc2cc(O)cc(O)c12 was read as TbREL1 primary 3.
CCCC[C@H]1C2CC(OC(=O)Nc3ccc(C)cc3)C(C2)[C@H]2CCCCN21 (some centres not stated) was read as TbREL1 primary -1.
Cc1ccc(S(=O)(=O)N2CCCC(C(=O)Nc3c(C)n(C)n(-c4ccccc4)c3=O)C2)cc1C (configuration not stated) was read as TbREL1 primary 0.
For CCOC(=O)Cc1nnc(NC(=O)c2ncn[nH]2)s1 the results were TbREL1 primary 11* and TbREL1 conf 7.
For Cc1c(Cl)cccc1NC(=S)N(CCN(C)C)C(C)c1ccccn1 (configuration not stated) the results were TbREL1 primary 6.
COC(=O)C1=C(C)N(Cc2ccc(F)cc2)C(=S)NC1c1ccc(F)cc1 (configuration not stated) was read as TbREL1 primary -1.
COC(=O)C1=C(C)N(Cc2ccccc2C(F)(F)F)C(=NCc2ccc(C(F)(F)F)cc2)NC1c1ccc(C(F)(F)F)cc1 (configuration not stated) was read as TbREL1 primary 25* and TbREL1 conf 23*.
CCn1c(COc2cc(C)ccc2C(C)C)nnc1SCC(=O)Nc1nccs1 was read as TbREL1 primary 12* and TbREL1 conf 7.
`Cc1ccc(S(=O)(=O)N2CCn3cccc3C2C)cc1` (configuration not stated) gave TbREL1 primary -4.
Screening C[C@@H]1CC[C@]2(O[C@H](CCO)C[C@@H](O)[C@@H]2O)O1 returned TbREL1 primary 2.
`O=C(CSc1nnc(-c2ccc(Cl)cc2)n1-c1ccccc1)Nc1ccc2c(c1)OCCO2` gave TbREL1 primary -3.
CSc1ccccc1NC(=O)CN(C)CC(=O)Nc1ccccc1F was read as TbREL1 primary 12* and TbREL1 conf 3.
`Cc1cc(=O)n(-c2ccc(C(=O)O)cc2)[nH]1` gave TbREL1 primary 0.
For CC(C)C(OC(=O)Cn1nnc2ccccc21)C(=O)NC1CCCC1 (configuration not stated) the results were TbREL1 primary 0.
Screening Cc1cccc(NCC(=O)N/N=C/c2cccc(Br)c2)c1 returned TbREL1 primary 12* and TbREL1 conf -1.
Screening CN(C(=O)c1ccccc1C(=O)OCC(=O)NCc1cccs1)C1CCCCC1 returned TbREL1 primary -2.
`C(=C\c1ccccc1)/CSc1nc2ncccc2[nH]1` gave TbREL1 primary 0.
`CCC[C@H]1[C@@H](NCC2CCCCC2)CC[C@@]23CCCN2C(=O)CCC[C@@H]13` gave TbREL1 primary 2.
For O=C(O)C1C2C=CC(C2)C1C(=O)N1CCc2ccccc21 (configuration not stated) the results were TbREL1 primary -2.
O=C(Cc1ccc(Cl)cc1)NNC(=O)c1ccco1 was read as TbREL1 primary 4.
COC(=O)C1=C(C)N(Cc2ccccc2C(F)(F)F)C(=NCc2ccccc2)NC1c1cccc(F)c1 (configuration not stated) was read as TbREL1 primary 15* and TbREL1 conf 20*.
COc1ccc(/C=N/Nc2nc(-c3ccc(Cl)cc3)cc(C(F)(F)F)n2)cc1OC was read as TbREL1 primary -2.
`O=C(NNS(=O)(=O)c1ccc(F)cc1F)C1Cc2c(ccc3ccccc23)O1` (configuration not stated) gave TbREL1 primary 3.
